From PubChem BioAssay (EPA / NIEHS)
Calls of active or inactive are those of the source. Rule for the calls: active = hit-call score of the fitted dose curve at least 0.9, where 1 is the maximum; inactive = score below 0.9.

What was measured:
[1] = read-out: Transforming growth factor beta 1 (TGFb1), TGFB1 (gene 7040); assay: BSK_KF3CT_TGFb1: BioMAP Diversity Plus: KF3CT Assay for Transforming growth factor beta 1 (TGFb1) Biomarker Activity (AID 2283072); conditions: primary human keratinocytes with fibroblasts; actives raise or lower the signal
Procedure, shortened: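 ELISA quantifies TGF-b1 at 24 h post-dose in a primary human skin co-culture of keratinocytes and fibroblasts, with gain or loss judged against DMSO. Parallel SRB total-protein staining flags overt cytotoxicity.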

[2] = read-out: C-C motif chemokine 2 (Homo sapiens) (UniProt P13500); assay: BSK_KF3CT_MCP1: BioMAP Diversity Plus: KF3CT Assay for Monocyte Chemoattractant Protein 1 (MCP1/CCL2) Biomarker Activity (AID 2283073); conditions: primary human keratinocytes with fibroblasts; actives raise or lower the signal
Procedure, shortened: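 KF3CT skin co-culture (keratinocytes/foreskin fibroblasts), 24 h post-dose; MCP-1 by ELISA; gain/loss of signal fit bidirectionally vs DMSO baseline.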

[3] = read-out: urokinase plasminogen activator (uPA), PLAU (gene 5328); assay: BSK_KF3CT_uPA: BioMAP Diversity Plus: KF3CT Assay for urokinase plasminogen activator (uPA) Biomarker Activity (AID 2283075); conditions: primary human keratinocytes with fibroblasts; actives raise or lower the signal
Procedure, shortened: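 ELISA read-out of uPA 24 h after dosing human skin keratinocytes co-cultured with foreskin fibroblasts. Signal change fitted both ways relative to DMSO; sulforhodamine B on parallel cultures marks overt cytotoxicity.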

CD40, CD40 (gene 958) [4] = assay: BSK_LPS_CD40: BioMAP Diversity Plus: LPS Assay for CD40 Biomarker Activity (AID 2283076); conditions: primary human HUVEC with PBMC; actives raise or lower the signal
Procedure, shortened: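 ELISA readout of CD40 in HUVEC/PBMC co-culture (BSK_LPS system), 24 h post-dosing; bidirectional curve fit, DMSO baseline; parallel SRB total-protein staining for cytotoxicity.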

[5] = read-out: E-selectin (Homo sapiens) (UniProt P16581); assay: BSK_LPS_Eselectin: BioMAP Diversity Plus: LPS Assay for Eselectin Biomarker Activity (AID 2283077); conditions: primary human HUVEC with PBMC; actives raise or lower the signal
Procedure, shortened: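 ELISA readout of E-selectin, 24 h post-dose, HUVEC + PBMC co-culture (LPS system). Gain or loss of signal vs DMSO baseline, bidirectional fit.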

[6] = read-out: Interleukin-8 (IL8), CXCL8 (gene 3576); assay: BSK_LPS_IL8: BioMAP Diversity Plus: LPS Assay for Interleukin-8 (IL8) Biomarker Activity (AID 2283078); conditions: primary human HUVEC with PBMC; actives raise or lower the signal
Procedure, shortened: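 HUVEC + PBMC co-culture, LPS-activated; test chemicals dosed, IL-8 read by ELISA at 24 h. Bidirectional curve fit vs DMSO baseline (gain or loss of signal).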

[7] = BSK_LPS_SRB: Viability Assessment in the BioMAP Diversity Plus: LPS Assay (AID 2283079); conditions: primary human HUVEC with PBMC;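 note: total protein by sulforhodamine B absorbance as a cytotoxicity measure; measured one day after compound addition; fitted in both directions against DMSO so loss or gain of signal counts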
Procedure, shortened: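 HUVEC + PBMC co-culture, LPS-stimulated; compound 24 h. 10% TCA fix, 0.1% SRB stain, A560. Bidirectional fit vs DMSO.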

[8] = read-out: Interleukin-1 alpha (IL1a), IL1A (gene 3552); assay: BSK_LPS_IL1a: BioMAP Diversity Plus: LPS Assay for Interleukin-1 alpha (IL1a) Biomarker Activity (AID 2283080); conditions: primary human HUVEC with PBMC; actives raise or lower the signal
Procedure, shortened: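 HUVEC/PBMC co-culture, LPS system; 24 h after dosing; IL-1a by ELISA; gain or loss of signal fitted bidirectionally vs DMSO baseline.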

[9] = read-out: Monocyte Chemoattractant Protein-1 (MCP1), CCL2 (gene 6347); assay: BSK_LPS_MCP1: BioMAP Diversity Plus: LPS Assay for Monocyte Chemoattractant Protein-1 (MCP1) Biomarker Activity (AID 2283081); conditions: primary human HUVEC with PBMC; actives raise or lower the signal
Procedure, shortened: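 ELISA read-out of MCP-1 after 24 h chemical dosing of a human umbilical vein endothelial cell/peripheral blood mononuclear cell co-culture stimulated with LPS. Gain or loss of signal fitted relative to DMSO controls.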

[10] = BSK_LPS_PGE2: BioMAP Diversity Plus: LPS Assay for Prostaglandin E2 (PGE2) Biomarker Activity (AID 2283082); conditions: primary human HUVEC with PBMC; actives raise or lower the signal;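 for AC50: secreted prostaglandin E2 measured by ELISA in LPS-stimulated co-culture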
Procedure, shortened: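 PGE2 release measured by ELISA in an LPS-activated co-culture of human umbilical vein endothelial cells and peripheral blood mononuclear cells, read at 24 h post-dosing. DMSO served as baseline for bidirectional curve fitting.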

[11] = read-out: Macrophage colony-stimulating factor (MCSF), CSF1 (gene 1435); assay: BSK_LPS_MCSF: BioMAP Diversity Plus: LPS Assay for Macrophage colony-stimulating factor (MCSF) Biomarker Activity (AID 2283083); conditions: primary human HUVEC with PBMC; actives raise or lower the signal
Procedure, shortened: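 HUVEC + PBMC co-culture (human primary), 24 h post-dose; M-CSF by ELISA; gain/loss of signal fitted bidirectionally vs DMSO baseline.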

[12] = read-out: Tissue Factor, F3 (gene 2152); assay: BSK_LPS_TissueFactor: BioMAP Diversity Plus: LPS Assay for Tissue Factor Biomarker Activity (AID 2283084); conditions: primary human HUVEC with PBMC; actives raise or lower the signal
Procedure, shortened: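 HUVEC/PBMC co-culture, LPS-activated; CD142 ELISA read 24 h post-dose; bidirectional curve fit vs DMSO negative control.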

[13] = read-out: Tumor necrosis factor (Homo sapiens) (UniProt P01375); assay: BSK_LPS_TNFa: BioMAP Diversity Plus: LPS Assay for Tumour Necrosis Factor alpha (TNFa) Biomarker Activity (AID 2283085); conditions: primary human HUVEC with PBMC; actives raise or lower the signal;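 for AC50: TNFa protein level quantified by ELISA in the co-culture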
Procedure, shortened: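 TNFa was quantified by ELISA in LPS-activated co-cultures of human endothelial cells and PBMC, 24 h post-dosing. Both increases and decreases versus DMSO were fitted.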

[14] = read-out: Vascular cell adhesion molecule 1 (VCAM1), VCAM1 (gene 7412); assay: BSK_LPS_VCAM1: BioMAP Diversity Plus: LPS Assay for Vascular cell adhesion molecule 1 (VCAM1) Biomarker Activity (AID 2283086); conditions: primary human HUVEC with PBMC; actives raise or lower the signal
Procedure, shortened: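 VCAM-1 quantified by ELISA in an LPS-activated co-culture of human endothelial cells and peripheral blood mononuclear cells, read 24 h post-treatment. Fitted in both directions versus DMSO; parallel SRB staining flags overt cytotoxicity.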

CD38, CD38 (gene 952) = assay: BSK_SAg_CD38: BioMAP Diversity Plus: SAg Assay for CD38 Biomarker Activity (AID 2283087); conditions: primary human HUVEC with PBMC; actives raise or lower the signal
Procedure, shortened: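 CD38 quantified by ELISA (fluorescence) in a superantigen-activated endothelial cell–PBMC co-culture at 24 h post-dose. Activity fitted in both directions relative to DMSO; parallel SRB and Alamar Blue cytotoxicity read-outs.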

CD40, CD40 (gene 958) [15] = assay: BSK_SAg_CD40: BioMAP Diversity Plus: SAg Assay for CD40 Biomarker Activity (AID 2283088); conditions: primary human HUVEC with PBMC; actives raise or lower the signal
Procedure, shortened: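 HUVEC/PBMC co-culture, 24 h post-dose; CD40 by ELISA, fluorescence intensity; bidirectional fit vs DMSO negative control.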

[16] = read-out: Monocyte Chemoattractant Protein-1 (MCP1), CCL2 (gene 6347); assay: BSK_SAg_MCP1: BioMAP Diversity Plus: SAg Assay for Monocyte Chemoattractant Protein-1 (MCP1) Biomarker Activity (AID 2283090); conditions: primary human HUVEC with PBMC; actives raise or lower the signal
Procedure, shortened: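 Values derive from bidirectional fitting of ELISA-measured MCP1 against DMSO controls. Readings were taken 24 h after dosing human vascular endothelial cells co-cultured with peripheral blood mononuclear cells under superantigen stimulation.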

[17] = read-out: E-selectin (Homo sapiens) (UniProt P16581); assay: BSK_SAg_Eselectin: BioMAP Diversity Plus: SAg Assay for Eselectin Biomarker Activity (AID 2283091); conditions: primary human HUVEC with PBMC; actives raise or lower the signal
Procedure, shortened: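 E-selectin ELISA readout at 24 h post-dosing in human umbilical vein endothelial cell/PBMC co-culture; gain or loss of signal fitted relative to DMSO baseline.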

CD69, CD69 (gene 969) = assay: BSK_SAg_CD69: BioMAP Diversity Plus: SAg Assay for CD69 Biomarker Activity (AID 2283089); conditions: primary human HUVEC with PBMC; actives raise or lower the signal;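 for AC50: cell surface CD69 protein quantified by ELISA with fluorescence detection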
Procedure, shortened: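 Values derive from bidirectional fitting relative to DMSO vehicle. Cells: umbilical vein endothelium plus peripheral blood mononuclear cells, treated 24 h before fluorescent ELISA for CD69.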

[18] = read-out: Matrix Metallopeptidase 9 (MMP9), MMP9 (gene 4318); assay: BSK_KF3CT_MMP9: BioMAP Diversity Plus: KF3CT Assay for Matrix Metallopeptidase 9 (MMP9) Biomarker Activity (AID 2283074); conditions: primary human keratinocytes with fibroblasts; actives raise or lower the signal;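 for AC50: MMP9 protein level quantified by ELISA in the co-culture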
Procedure, shortened: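 MMP-9 quantified by ELISA after 24 h chemical treatment of primary human skin keratinocyte/fibroblast co-cultures; gain or loss fitted against DMSO, with parallel SRB staining (0.1% SRB, 560 nm) for overt cytotoxicity.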

Measured: AC50

Chain of E-selectin (Homo sapiens) (P16581 whole entry, looked up): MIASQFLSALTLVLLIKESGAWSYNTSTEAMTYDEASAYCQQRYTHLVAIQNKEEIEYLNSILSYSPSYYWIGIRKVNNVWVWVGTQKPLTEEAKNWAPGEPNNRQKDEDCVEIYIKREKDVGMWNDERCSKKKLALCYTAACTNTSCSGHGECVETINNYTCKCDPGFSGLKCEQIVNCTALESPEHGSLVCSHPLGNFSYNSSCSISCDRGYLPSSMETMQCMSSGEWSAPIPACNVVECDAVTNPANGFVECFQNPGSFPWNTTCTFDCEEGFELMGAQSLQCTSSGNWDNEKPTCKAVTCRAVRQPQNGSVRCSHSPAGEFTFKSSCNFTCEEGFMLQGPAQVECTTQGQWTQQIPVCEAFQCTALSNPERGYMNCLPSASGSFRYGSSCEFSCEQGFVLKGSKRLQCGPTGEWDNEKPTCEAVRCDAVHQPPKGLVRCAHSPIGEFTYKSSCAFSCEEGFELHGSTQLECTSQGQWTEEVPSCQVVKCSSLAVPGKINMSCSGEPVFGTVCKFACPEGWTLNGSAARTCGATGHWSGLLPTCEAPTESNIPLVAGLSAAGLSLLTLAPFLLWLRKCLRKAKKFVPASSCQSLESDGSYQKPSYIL
Chain of Tumor necrosis factor (Homo sapiens) (P01375 whole entry, looked up): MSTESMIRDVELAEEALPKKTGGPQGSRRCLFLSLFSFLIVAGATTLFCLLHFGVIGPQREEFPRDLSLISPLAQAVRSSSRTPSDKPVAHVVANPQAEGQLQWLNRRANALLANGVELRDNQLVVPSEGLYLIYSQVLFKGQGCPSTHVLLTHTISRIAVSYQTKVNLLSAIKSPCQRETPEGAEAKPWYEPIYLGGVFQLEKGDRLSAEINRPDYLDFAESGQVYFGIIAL

O=[N+]([O-])C(CO)(CO)CO
not listed: CD69, CD69 (gene 969) | [18]
inactive: all other assays above

Cc1ccccc1Cl
not listed: CD40, CD40 (gene 958) [15] | [18]
inactive: all other assays above

NCCO
not listed: [9] | [10]
inactive: all other assays above

Cc1cc(=O)[nH]c(=S)[nH]1
not listed: [18]
inactive: all other assays above

NS(=O)(=O)c1cc2c(cc1Cl)NCNS2(=O)=O
not listed: [9] | CD69, CD69 (gene 969)
inactive: all other assays above

C[C@]12C=CC(=O)C=C1CC[C@@H]1[C@@H]2C(=O)C[C@@]2(C)[C@H]1CC[C@]2(O)C(=O)CO
not listed: CD40, CD40 (gene 958) [15] | CD69, CD69 (gene 969) | [18]
inactive: all other assays above

CCOc1ccc2c(c1)C(C)=CC(C)(C)N2
active: [13] 3.97 µM
not listed: [9] | [10] | CD40, CD40 (gene 958) [15]
inactive: all other assays above

CC(=O)Oc1ccccc1C(=O)O
active: [10] 3.25 µM
not listed: [9] | CD40, CD40 (gene 958) [15] | CD69, CD69 (gene 969)
inactive: all other assays above

CCOC(=O)CCC(=O)OCC
not listed: CD69, CD69 (gene 969) | [18]
inactive: all other assays above

CCCCCC(=O)O
not listed: [9] | CD40, CD40 (gene 958) [15]
inactive: all other assays above

CCc1c(C(=O)NN2CCCCC2)nn(-c2ccc(Cl)cc2Cl)c1-c1ccc(Br)cc1
inactive: [12] | [13]
active: [1] 6.72 µM | [2] 13 µM | [18] 4.31 µM | [3] 7.27 µM | CD40, CD40 (gene 958) [4] 12.3 µM | [5] 7.44 µM | [6] 5.2 µM | [7] 9.94 µM | [8] 10.4 µM | [11] 20 µM | [14] 6.19 µM | CD38, CD38 (gene 952) 11.5 µM | CD69, CD69 (gene 969) 10.3 µM | [16] 8.24 µM | [17] 12.3 µM

Oc1ccc2c(c1)OC[C@@H](N1CCC(O)(c3ccc(F)cc3)CC1)[C@H]2O
not listed: CD69, CD69 (gene 969) | [18]
inactive: all other assays above

NCC1(Cc2noc(=O)[nH]2)CCCCC1
not listed: CD69, CD69 (gene 969) | [18]
inactive: all other assays above

COc1ccc(C)cc1N
not listed: [9] | CD40, CD40 (gene 958) [15] | CD69, CD69 (gene 969)
inactive: all other assays above

CCCCCCCCCCCCCCCCCC(=O)O
active: [7] 20 µM | [8] 20 µM | [13] 4.09 µM
not listed: CD40, CD40 (gene 958) [15] | [18]
inactive: all other assays above
